Results filed as inconclusive are left out. Activity calls are given as the source filed them. Calls follow the shape of the dose curve; as a rule, active = well fitted cell-killing curve with a large enough effect; inconclusive = small, poorly fitted or top-dose-only effect, or effect the other way; inactive = no such curve, though single readings can be large or run the other way.
Potency is read from the fitted curve at half-maximal effect.

The nature of this test: Quantitative High-Throughput drug screen in 47 multiple myeloma cell lines against the NCATS MIPE library collection: KMS12BM_JCRB cell viability assay (AID 1918971). Also: nearly all actives have a fitted effect of over 35% in size. To be noted: KMS12BM myeloma viability, CellTiter-Glo ATP, 48 h; series mostly up to 45.8 µM; viability, % of DMSO: at the top concentration. From the text:
PI: Beverly A. Mock Ph.D.
Laboratory of Cancer Biology and Genetics,
Center for Cancer Research, National Cancer Institute,
National Institute of Health, Bethesda, Maryland
Drug resistance and disease progression are common in multiple myeloma (MM) patients, underscoring the need for new therapeutic combinations. […] We hypothesized that effective combinations would reduce MYC expression and enhance p16 activity. […] These preclinical data identify potentially useful drug combinations for evaluation in drug-resistant MM and reveal potential mechanisms of combined drug sensitivity.
Described herein is the primary MIPE qHTS used to cherrypick compounds. Validated compounds were then further tested for potential synergistic activiy.
[1] Peat TJ, Gaikwad SM, Dubois W, Gyabaah-Kessie N, Zhang S, Gorjifard S, Phyo Z, Andres M, Hughitt VK, Simpson RM, Miller MA, Girvin AT, Taylor A, Williams D, D'Antonio N, Zhang Y, Rajagopalan A, Flietner E, Wilson K, Zhang X, Shinn P, Klumpp-Thomas C, McKnight C, Itkin Z, Chen L, Kazandijian D, Zhang J, Michalowski AM, Simmons JK, Keats J, Thomas CJ, Mock BA. Drug combinations identified by high-throughput screening promote cell cycle transition and upregulate Smad pathways in myeloma. Cancer Lett. 2023 Aug 1;568:216284. doi: 10.1016/j.canlet.2023.216284. Epub 2023 Jun 24. PMID: 37356470; PMCID: PMC10408729.
SEQUENCE No. (e.g., 1, 2, 3, etc.); […] (e.g., Cells, Incubation, Reagent, etc.); VALUE and DESCRIPTION.
1; Cells; 5 uL; white, solid bottom 1536-well Greiner assay plate.
2; Compounds; 23 nL; Kalypsis pin tool (Wako USA) equipped with a 1536-well pin head to transfer to the assay plates.
3; Incubation; 48 hours; 37C incubation.
4; Reagent;5uL; CellTiter Glo (Promega).
5; Detector; 425V; Luminescence; Viewlux PerkinElmer.
NOTES (numbers refer to Sequence numbers above)
1. The cell-based screening methods employed in this study were like those previously published. Briefly, the corresponding myeloma cell lines were screened in 1,536-well plates with 500 cells, 5-uL per well for inhibition of cell viability (assessed by measuring ATP levels with CellTiterGlo).
2. NCATS MIPE 4.0 library of approved and investigational drugs were added using the Kalypsis pin tool. Wells treated with DMSO only for 100% viability and media only wells for 0% viability were used as controls.
3. The assay plates were covered and incubated for 48 hours in a 37C, 5% CO2 incubator with controlled humidity.
4. After 48 hours, CellTilter-GloTM luminescent substrate mix (Promega) reagent was added to the assay plate and plates we incubated for 5 min at room temperature.
5. Signal was measured as median relative luminescence units on a ViewLux (PerkinElmer) multiplate reader.
[1] Heske CM, Davis MI, Baumgart JT, Wilson K, Gormally MV, Chen L, Zhang X, Ceribelli M, Duveau DY, Guha R, Ferrer M, Arnaldez FI, Ji J, Tran HL, Zhang Y, Mendoza A, Helman LJ, Thomas CJ. Matrix Screen Identifies Synergistic Combination of PARP Inhibitors and Nicotinamide Phosphoribosyltransferase (NAMPT) Inhibitors in Ewing Sarcoma. Clin Cancer Res. 2017 Dec 1;23(23):7301-7311. doi: 10.1158/1078-0432.CCR-17-1121. Epub 2017 Sep 12. PMID: 28899971; PMCID: PMC6636827.
Consider `C=C[C@@H]1CN2CCC1C[C@@H]2[C@@H](O)c1ccnc2ccccc12` (stereo not given in full), for which the Potency is 23.5 µM (active). The same measure, in the same setting: as for `N#C[C@H](O[C@@H]1O[C@H](CO[C@@H]2O[C@H](CO)[C@H](O)[C@H](O)[C@H]2O)[C@H](O)[C@H](O)[C@H]1O)c1ccccc1`, the figure is 20.9 µM (active). In the case of `COc1cccc2c1[C@]13CCN(CC4CC4)[C@H](C2)[C@]1(OC)CCC(=O)C3`, the “viability, % of DMSO” value was 146% (inactive). `Cc1[nH]nc2ccc(-c3cncc(OC[C@@H](N)Cc4c[nH]c5ccccc45)c3)cc12`: the Potency is 2.64 µM (active). Same read-out and setting: as for `CC=C(C)C(=O)O[C@H]1C(C)=C2[C@@H]3OC(=O)[C@@](C)(O)[C@@]3(O)[C@@H](OC(=O)CCC)C[C@](C)(OC(C)=O)[C@@H]2[C@@H]1OC(=O)CCCCCCC`, the figure is 0.0418 µM (active); as for `CCN1CCN(C(=O)Cc2ccc(Nc3ncc(F)c(Nc4ccc(C(=O)Nc5ccccc5Cl)cc4)n3)cc2)CC1`, 7.43 µM (active); as for `COc1ccc(N(C(=O)Oc2c(C)cccc2C)c2ccnc(Nc3ccc(N4CCN(C)CC4)cc3)n2)c(OC)c1`, 1.48 µM (active). Same read-out and setting: as for `CCOC(=O)c1cncn1[C@H](C)c1ccccc1`, the figure is 5.26 µM (active); as for `CC(=O)O[C@@]12CO[C@H]1C[C@H](O)[C@@]1(C)C(=O)[C@H](O)C3=C(C)[C@@H](O)C[C@@](O)([C@@H](OC(=O)c4ccccc4)[C@@H]21)C3(C)C`, 1.48 µM (active). Regarding `C[C@H]1CCCC=CC2C[C@H](O)C[C@@H]2[C@H](O)C=CC(=O)O1` (stereo not given in full), the “viability, % of DMSO” value was 64.8% (inactive).

In the case of `C=C[C@@H]1CN2CCC1C[C@H]2[C@H](O)c1ccnc2ccccc12` (stereo not given in full), the Potency was 23.5 µM (active). Still for that read-out and setting: for `COCC1(CO)C(=O)C2CCN1CC2` (stereo not given) the value was 7.43 µM (active).

For the compound `CC(C)(C)[C@]1(O)C[C@@H]2OC(=O)C[C@@]23C(=O)O[C@@H]2OC(=O)[C@H](O)C213` (stereo not given in full), the “viability, % of DMSO” value was 109% (inactive). As for `C=CCON=C(C[C@H]1O[C@@H]2O[C@]3(C)CC[C@@H]4[C@H](C)CC[C@@H]([C@H]1C)[C@@]24OO3)[C@H]1O[C@@H]2O[C@]3(C)CC[C@H]4[C@H](C)CC[C@@H]([C@@H]1C)[C@@]24OO3`, the Potency was 0.148 µM (active). In the case of `NC1CC1c1ccccc1` (stereo not given), the “viability, % of DMSO” value was 124% (inactive). In the case of `CO[C@H]1CCC(O[C@H]2C[C@H]([C@]3(C)CC[C@]4(C[C@H](O)[C@@H](C)[C@@H]([C@@H](C)C=C(C)C(=O)[C@H](C)C[C@H](C)C(=O)O)O4)O3)O[C@]3(O[C@@H]([C@H]4O[C@@](O)(CO)[C@H](C)C[C@H]4C)C[C@H]3C)[C@H]2C)O[C@H]1C` (stereo not given in full), the Potency was 0.0833 µM (active). Regarding `CC(=Cc1csc(C)n1)[C@@H]1C[C@H]2O[C@@H]2CCC[C@H](C)[C@@H](O)[C@@H](C)C(=O)C(C)(C)[C@@H](O)CC(=O)O1`, the “viability, % of DMSO” value is 71.1% (inactive). `COc1cc([C@@H]2c3cc4c(cc3[C@@H](O)C3COC(=O)C32)OCO4)cc(OC)c1O` (stereo not given in full): the Potency was 0.0418 µM (active). On to `c1ccc(CCCN2CCN(CCOC(c3ccccc3)c3ccccc3)CC2)cc1`, for which the Potency was 20.9 µM (active). On the same count and under the same terms, as for `CN1CCN(c2ccc([N+](=O)[O-])c3no[n+]([O-])c23)CC1`, the figure is 18.7 µM (active); as for `COc1ccc2c(c1)CN(C)CC2c1ccc(Cl)c(Cl)c1` (stereo not given), 20.9 µM (active).

Consider `CC1(N2CCC(n3c([C@@H]4CCCNC4)nc4ccccc43)CC2)CCCCCCC1`, for which the Potency is 20.9 µM (active). In the case of `N=c1c2c(-c3ccccc3)c(-c3ccccc3)n(Cc3ccccc3)c2ncn1C1CCC(O)CC1` (stereo not given), the Potency was 6.62 µM (active). With `O=C(O)CNC(=O)c1c(O)c2ccccc2n(Cc2ccccc2)c1=O`, the “viability, % of DMSO” value was 117% (inactive). On the same count and under the same terms, as for `O=S(=O)(F)Cc1ccccc1`, the figure is 202% (inactive). Turning to `CC[C@@H]1[C@@H](C)O[C@@](O)([C@@H](C)[C@H](O)[C@H](C)[C@H]2OC(=O)C=CC=C[C@@H](C)[C@@H]([C@@H](C)[C@@H](O)[C@H](C)[C@@]3(O)C[C@H](O[C@H]4C[C@H](O)[C@H](O)[C@H](C)O4)[C@H](CC)[C@@H](C)O3)OC(=O)C=CC=C[C@@H]2C)C[C@H]1O[C@H]1C[C@H](O)[C@H](O)[C@H](C)O1`, the Potency was 0.935 µM (active). With `CC(O)=C(C#N)C(=O)Nc1cc(Br)ccc1Br`, the Potency is 20.9 µM (active). Turning to `O=C(Oc1ccc([N+](=O)[O-])cc1)N1CCC(C(O)(c2ccc3c(c2)OCO3)c2ccc3c(c2)OCO3)CC1`, the “viability, % of DMSO” value is 130% (inactive).

As to `Cc1nc(-c2ccc(-c3ccc(C(=O)N4CCc5cc6c(cc54)C4(CCN(C)CC4)CO6)cc3)c(C)c2)no1`, the “viability, % of DMSO” value was 140% (inactive).

As to `CN(C)NC(=O)CCC(=O)O`, the Potency is 7.43 µM (active). In the case of `C=C1C[C@H]2[C@H]3CCC(=O)[C@@]3(C)CC[C@@H]2[C@@]2(C)C=CC(=O)C=C12`, the Potency was 20.9 µM (active). As for `CC(C)(O)C=CC(=O)[C@](C)(O)[C@H]1[C@H](O)C[C@]2(C)[C@@H]3CC=C4[C@@H](C=C(O)C(=O)C4(C)C)[C@]3(C)C(=O)C[C@@]12C`, the Potency was 1.18 µM (active).

On to `CC(N[C@H]1C[C@H]1c1ccccc1)c1ccc2c(c1)OCCO2` (stereo not given in full), for which the Potency was 1.87 µM (active). With `Cc1c(C(=O)Nc2cccc(C(F)(F)F)c2)cc(-c2ccccc2)n1CCCN1CCOCC1`, the Potency was 13.2 µM (active). Regarding `C[C@@H]1O[C@@H](O[C@@H]2C=C3CC[C@@H]4[C@@H](CC[C@]5(C)[C@H](c6ccc(=O)oc6)CC[C@@]45O)[C@@]3(C)CC2)[C@H](O)[C@H](O)[C@H]1O`, the Potency was 0.0187 µM (active). As for `O=C(N[C@H]1CN2CCC1CC2)c1ccc(Cl)cc1`, the “viability, % of DMSO” value was 144% (inactive). `CCNC(=O)C[C@@H]1N=C(c2ccc(Cl)cc2)c2cc(OC)ccc2-n2c(C)nnc21`: the Potency is 0.235 µM (active). Turning to `c1ccc2c(CN3CCNCC3)cccc2c1`, the “viability, % of DMSO” value was 123% (inactive). Consider `CC(C)N(CCNC(=O)CN1CCCC1=O)C(C)C`, for which the Potency is 11.8 µM (active).

With `CC1=NN=C(c2ccc(N)cc2)c2cc3c(cc2C1)OCO3`, the “viability, % of DMSO” value was 126% (inactive).

For the origin of these results see PubChem BioAssay (NCATS).
